From PubChem BioAssay
Most compounds without a hit are left out; they make up all but 2.9% or so of the library.
FBA Mtb inh: Mtb fructose-bisphosphate aldolase inhibition | purified M. tuberculosis FBA, fluorescence read-out | 360,000 tested, 2.3% active | AID 588726 | P9WQA3 | inhibition, % at 1 µM
Target sequence (P9WQA3 whole entry, looked up): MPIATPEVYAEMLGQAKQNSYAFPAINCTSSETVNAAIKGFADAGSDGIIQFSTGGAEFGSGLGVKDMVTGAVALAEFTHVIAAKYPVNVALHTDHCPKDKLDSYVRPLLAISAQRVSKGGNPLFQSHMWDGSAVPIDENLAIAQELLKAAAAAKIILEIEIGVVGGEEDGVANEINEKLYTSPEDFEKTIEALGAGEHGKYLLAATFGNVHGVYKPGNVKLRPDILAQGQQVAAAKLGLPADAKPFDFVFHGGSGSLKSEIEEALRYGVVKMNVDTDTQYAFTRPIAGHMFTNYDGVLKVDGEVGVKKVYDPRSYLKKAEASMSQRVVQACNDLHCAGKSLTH
BioA inh: BioA (M. tuberculosis) enzyme inhibition. purified M. tuberculosis BioA enzyme, plate reader. inhibition, % at 9.99 µM. 360,000 tested, 0.096% active; in the data active means inhibition above about 40%
GDH-TPI counter-1: counter-screen for M. tuberculosis FBA inhibitors: GDH-TPI coupled enzymes. GDH-TPI coupled enzyme counterscreen, NADH absorbance. inhibition, % at 4.8 µM. 360,000 tested, 1.2% active. AID 588335; in the data active means inhibition above about 30%
FadD28 FP inh: inhibitors of Mycobacterium tuberculosis FadD28 bisubstrate binding | 360,000 tested, 0.22% active | FadD28 bisubstrate probe binding, fluorescence polarization | inhibition, % at 12.5 µM; in the data active means inhibition above about 8.5%, passing the limit was not always enough
Mtb hypoxia rep: reduces hypoxia-regulated biosensor signal in M. tuberculosis | M. tuberculosis hypoxia-regulated fluorescent reporter, fluorescence | fluorescence inhibition, % (concentration not given with the values) | 300,000 tested, 0.1% active | AID 1159583; in the data active means fluorescence inhibition mostly above about 23%, no sharp cut-off; inactive means mostly below about 17%
Mtb FBA confirm: Mtb FBA inhibition, confirmed; 5,600 tested, 78% active; shares compounds with FBA Mtb inh; inhibition, % at 1 µM; purified M. tuberculosis FBA, fluorescence read-out
GDH-TPI counter-2: GDH-TPI inhibition counter-screen for FBA inhibitors; shares compounds with FBA Mtb inh; GDH-TPI coupled enzyme counterscreen, fluorescence; inhibition, % at 1 µM; 5,600 tested, 81% active; AID 652141; in the data active means inhibition above about 10%
Numbers stand for hits; n = inactive; x = no result given; + = active, no number. Unless noted, no stated cut-off is given here; in the data, active means inhibition above about 27%; inactive means the rest.

SMILES | FBA Mtb inh | BioA inh | GDH-TPI counter-1 | FadD28 FP inh | Mtb hypoxia rep | Mtb FBA confirm | GDH-TPI counter-2
CN(CC(=O)NCc1ccccc1)CC(=O)Nc1ccc(Cl)c(C(F)(F)F)c1 | 34 | n | n | n | n | 92 | 73
CC(C)CCNc1c(-c2cccs2)nc2ccccn12 | 46 | x | n | n | n | 38 | 21
Cc1cc(C)cc(Cn2c3ccc(NC(=S)NCc4ccccc4F)cc3c(=O)n2C)c1 | n | n | n | n | x | x | x
Cn1c(/C(C#N)=C/c2ccncc2)nc2ccccc21 | n | n | n | n | n | x | x
COC(=O)C(C)Oc1cc(C)cc2oc(=O)c3c(c12)CCC3 (stereo not drawn) | 74 | n | n | n | n | + | +
COCCNC(=O)c1cc2c(s1)-c1ccc(Cl)cc1SC2 | 45.6 | n | n | n | n | 173.9 | 160.1
N#Cc1nc(-c2cccc3ccccc23)oc1NCCN1CCCCC1 | 70.0 | n | n | n | n | 195.2 | 188.4
CC(C)n1c(=O)c2ccccc2n1Cc1cn(C2CCCC2)nn1 | 101 | n | x | n | x | 90 | 60
COc1ccc(-c2cc(C(F)(F)F)nc(SCCC(=O)Nc3cc(C)on3)n2)cc1 | n | n | n | n | n | x | x
C[C@@H]1CN([C@H](C)CO)C(=O)c2cccc(NC(=O)c3nc4ccccc4s3)c2O[C@@H]1CN(C)C(=O)Nc1ccccc1 | x | n | x | x | x | x | x
COc1ccc2ccccc2c1C=NO | x | x | x | x | n | x | x
COc1ccc(-c2ccnc3cc(C(=O)O)nn23)cc1 | 35.9 | x | n | n | n | n | n
CCn1c2ccccc2c2cc(/C=N/n3cn[nH]c3=S)ccc21 | n | x | n | n | x | x | x
CCOC(=O)C1CCN(C(=O)c2cc3cc4cc(OC)ccc4nc3o2)CC1 | 55 | n | n | n | n | 109 | 98
O=C1c2ccccc2NC(c2cccc(F)c2)N1Cc1ccco1 (stereo not drawn) | 59.6 | n | n | n | n | 74.3 | 59.0
CN1CCc2c(C#N)c(N3CCCCC3)nc(NCc3ccccc3)c2C1 | n | n | n | n | n | x | x
CC(C)COC(=O)N(C)C[C@@H]1OCc2ccccc2-c2ccccc2C(=O)N([C@H](C)CO)C[C@@H]1C | x | n | x | x | x | x | x
O=C(Cc1ccc(Cl)cc1)Nc1ccc(-c2nnc(-c3ccco3)o2)cc1 | 59 | n | n | n | n | 38 | 31
Cc1c(NC(=O)c2ccc(S(=O)(=O)N(C)C)cc2)cccc1-n1cnnn1 | n | n | n | x | n | x | x
CN1C(=O)C(=CC(=O)c2cccs2)c2ccccc21 | x | x | x | x | n | x | x
CS(=O)(=O)N1CCCCN2[C@@H](CO)[C@H](c3ccc(C#Cc4ccccn4)cc3)[C@@H]2C1 | x | n | x | x | x | x | x
COc1ccccc1Oc1c(C)oc2cc(OC(=O)c3ccco3)ccc2c1=O | 55 | n | n | n | n | 119 | 111
CN1CCc2c(sc3nc(SCC(=O)N4CCOCC4)nc(N)c23)C1 | 53.9 | x | n | n | n | n | n
Cc1noc(C)c1S(=O)(=O)N(C)C[C@H]1Oc2ccc(NC(=O)CCCN(C)C)cc2C(=O)N([C@H](C)CO)C[C@H]1C | x | n | x | x | x | x | x
O=c1c2c(nc3cc(-c4ccc(Br)cc4)[nH]n13)CCCC2 | n | n | n | n | n | x | x
SMILES | FBA Mtb inh | BioA inh | GDH-TPI counter-1 | FadD28 FP inh | Mtb hypoxia rep | Mtb FBA confirm | GDH-TPI counter-2
COC(=O)c1c(C(=O)OC)c(-c2ccc(OC)cc2)n2c1CS(=O)C2 (stereo not drawn) | n | n | n | n | n | x | x
O=C(NCC1CCCO1)C1CCC(N2C(=O)c3ccccc3C2=O)CC1 (stereo not drawn) | n | n | n | n | n | x | x
O=C(O)c1ccc(NN=Cc2cn(Cc3ccc(F)cc3)c3ccccc23)cc1 | x | x | x | x | n | x | x
Fc1ccc2[nH]c3c(Cl)ncnc3c2c1 | 40 | x | n | n | n | 164 | 158
Cc1cccc(NC(=O)Cn2c(/C=C/c3ccccc3)nc3ccccc32)c1 | 32 | x | n | n | n | 42 | 34
COC1C=CC(CNC(=O)c2cc3c(=O)n4cccc(C)c4nc3n2C)(OC)O1 (stereo not drawn) | 36 | x | n | n | n | 176 | 109
O=C(c1ccc2c(c1)OCO2)N1CC[C@@H]2[C@@H](CO)Nc3ccc(-c4ccc(F)cc4)cc3[C@@H]21 | x | n | x | x | x | x | x
CCN(CC)c1ccc(N=Cc2c(O)n(-c3ccccc3)c(=O)[nH]c2=O)cc1 | n | x | n | n | n | x | x
COc1ccc(C2CC(c3ccncc3)=NN2c2ccc(S(N)(=O)=O)cc2)cc1 (stereo not drawn) | 68 | n | n | n | n | 109 | 88
CCOC(=O)C1C2COc3cc(OC)ccc3C2N2C(=O)c3c(C)cc(C)cc3NC(=O)[C@@]12C (stereo partly drawn) | x | x | x | x | n | x | x
CCOC(=O)C1=C(C)Nc2sc(C(=O)c3ccc(OC)cc3)c(N)c2C1c1ccc(C(=O)OC)cc1 (stereo not drawn) | n | n | n | n | n | x | x
O=S(=O)(O)c1cc(O)c2cc(Nc3ccccc3)ccc2c1 | 48 | n | n | 28 | n | 91 | 98
COc1ccc2oc(C(=O)OCC(=O)NC3CCCCC3)c(C)c2c1 | 39 | n | n | n | n | 90 | 78
CCC1(O)C(=O)OCc2c1cc1n(c2=O)Cc2cc3cc(O)ccc3nc2-1 (stereo not drawn) | 29 | n | n | n | x | 133 | 120
Cc1c(O)ccc2c(=O)c(-c3nncn3-c3ccccc3)coc12 | n | x | n | n | n | x | x
